Tau fluor cs – counter-screen for tau fibril formation inhibitors; tau K18 P301L Alexa594 fluorescence, heparin fibrillization; Potency, µM (top dose mostly 57.7 µM), without a hit: at the highest dose activity change, negative = decrease; 280,000 compounds, 0.93% hits; further: nearly all actives have a fitted effect of over 55% in size
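Human K18 P301L tau (15 uM unlabeled plus 0.24 uM Alexa 594-labeled, final) in 100 mM sodium acetate pH 7 was mixed with compound and 20 uM heparin and incubated 6 hr at 37 C.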
TexasRed fluor – alters Texas Red total fluorescence, flagging assay interference; 280,000 compounds, 0.29% hits; Potency, µM (doses to about 106 µM), inactives show at the highest dose fluorescence change, negative = quenching; TRb/SRC2 Texas Red total fluorescence interference; active means well fitted curve in either direction with a large enough effect; inconclusive means small, poorly fitted or top-dose-only effect
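Human TRβ ligand-binding domain (0.6 uM) and Texas Red SRC2 peptide (20 nM) in Tris buffer with 1 uM T3 and 5% DMSO were incubated with pinned compound for 5 hr at ambient temperature. Total fluorescence was computed as S + 2P (555/632 nm).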
TRb-SRC2 inh – TRbeta-SRC2 interaction inhibition. P10828. TRbeta-SRC2 peptide binding, fluorescence polarization; receptor liganded with 1 µM T3. Potency, µM (titrated, usually from 106 µM), without a hit: at the top dose activity change, negative = inhibition, usual class: inhibitors. 280,000 compounds, 0.065% hits. AID 1469;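 further: plate controls were bound peptide for no effect and peptide without receptor for full effect; nearly all actives have a fitted effect of over 50% in size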
Target sequence (P10828 whole entry, looked up): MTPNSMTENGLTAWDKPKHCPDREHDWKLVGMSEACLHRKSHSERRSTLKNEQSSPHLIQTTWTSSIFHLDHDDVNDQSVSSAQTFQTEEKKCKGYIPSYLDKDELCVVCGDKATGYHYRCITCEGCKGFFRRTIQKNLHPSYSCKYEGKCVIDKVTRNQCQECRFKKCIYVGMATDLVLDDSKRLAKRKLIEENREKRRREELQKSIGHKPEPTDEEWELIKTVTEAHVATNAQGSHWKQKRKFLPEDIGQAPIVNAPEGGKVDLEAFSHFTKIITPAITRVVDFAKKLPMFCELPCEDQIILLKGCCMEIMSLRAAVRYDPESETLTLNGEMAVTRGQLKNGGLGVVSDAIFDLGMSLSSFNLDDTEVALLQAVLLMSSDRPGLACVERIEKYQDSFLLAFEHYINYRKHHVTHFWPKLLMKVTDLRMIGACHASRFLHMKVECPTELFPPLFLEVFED
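Each compound concentration gave % activity, normalized to unbound and bound Texas Red SRC2 controls, from polarization read after 5 hr ambient incubation with T3-loaded human TRb LBD.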
Tau fibril FP – blocks human tau fibril formation measured by polarization; P10636; K18 P301L tau heparin fibrillization, Alexa594 FP, 6 h; Potency, µM (titrated, usually from 57.7 µM), for inactives: at the top dose activity, negative = inhibition, most hits filed as inhibitors; 280,000 compounds, 0.39% hits; further: nearly all actives have a fitted effect of over 55% in size
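Quantitative HTS format: compounds meet 15 uM recombinant K18 P301L tau and Alexa 594-tau tracer in 100 mM sodium acetate pH 7; 20 uM heparin triggers fibrillization at 37 C over 6 hr; FP gives the signal.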
RGS12 GoLoco inh – blocks human Gai1 binding to RGS12 GoLoco peptide, red readout; Gai1:RGS12 GoLoco peptide FP, rhodamine, 10 min; Potency, µM (doses to about 61.6 µM), for inactives: at the highest dose activity, negative = inhibition, actives largely listed as inhibitors; 230,000 compounds, 0.44% hits; AID 880; active means well fitted inhibition curve with a large enough effect, not every such curve was filed as active; inactive means no such curve, though single readings can be large or run the other way; further: nearly all actives have a fitted effect of over 30% in size
Tau ThT inhib – tau fibrillization inhibition (ThT binding); P10636; recombinant tau K18 P301L, heparin-induced fibrillization, ThT fluorescence; Potency, µM (highest dose often 57.4 µM), inactives show at the top dose activity, negative = inhibition, most hits filed as inhibitors; 270,000 compounds, 2.1% hits; AID 1460; further: nearly all actives have a fitted effect of over 55% in size
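ThT emission at 510 nm, taken 1 hr after adding 30 uM dye, quantifies aggregates formed when 20 uM heparin acts on human tau K18 P301L for 6 hr at 37 C.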
* marks the source's active call; other numbers are inactive results; ? = inconclusive; nt = not tested or not shown; [ ] = dose if it differs, or a comment. An excerpt weighted towards active compounds, which were near 3.2% of everything screened. Unless noted, the call rests on the fitted dose curve; in most records, active means well fitted curve in the direction sought with a large enough effect; inconclusive means small, poorly fitted or top-dose-only effect, or another doubt; inactive means no such curve, though single readings can be large; an effect the other way counts as inactive or inconclusive. Unless noted, on the % scale 0 is the no-effect control and ±100 the full control effect; potency means the concentration at half of the fitted maximal effect.

SMILES	Tau fluor cs	TexasRed fluor	TRb-SRC2 inh	Tau fibril FP	RGS12 GoLoco inh	Tau ThT inhib
COCc1[nH]nc2c1C(c1ccc(OC)c(OC)c1)C(C#N)=C(N)O2 (stereo unspecified)	-3%	0%	-11%	-4%	4%	-7%
CNc1sc(C(=O)c2ccccc2F)c(N)c1-c1nc2ccccc2s1	11µM*[quencher]	-7%	-2%	3%	5%	7.9µM*
CCOC(=O)c1c(NC(C)=O)sc2c1CCC(C=O)=C2Sc1ccccc1	?	-6%	-5%	?	-17%	14µM*
O=c1c2c3c(sc2ncn1/N=C/c1ccc([N+](=O)[O-])o1)CCCC3	?	1%	-3%	-15%	1%	20µM*
CC(=O)Nc1ccn(C2OC(C(COC(C)=O)NC(=O)C(Cc3ccccc3)NC(=O)OC(C)(C)C)C(OC(C)=O)C2OC(C)=O)c(=O)n1 (stereo unspecified)	nt	1%	1%	nt	nt	nt
COC(=O)c1cc2oc3ccccc3c2n1Cc1cc(C)ccc1C	-7%	22µM*[quencher]	-9%	-6%	nt	-2%
CC(=O)Nc1sc(N/N=C\c2ccccc2F)nc1-c1cccs1	?	-6%	-5%	-2%	-8%	8.9µM*
O=C(CSc1ccc(-c2ccccn2)nn1)c1ccc([N+](=O)[O-])cc1	-28%	-9%	-3%	2%	8%	16µM*
O=[N+]([O-])c1ccc(Nc2ccc3ccccc3c2)nc1	?	-10%	-8%	-9%	3%	1.3µM*
CC(C)(C)OC(=O)NC(Cc1ccccc1)C(O)c1ccco1 (stereo unspecified)	nt	-2%	-4%	nt	nt	nt
Cc1cc(/C=N\NC(=O)COc2cccc3cccnc23)c(C)n1-c1ccccc1	?	-2%	2%	-11%	12%	25µM*
CCCCn1nc(NC(=O)c2cccc(Cl)c2)c2cc3ccccc3nc21	-27%	6%	-1%	-14%	nt	-6%
CCC1=NNc2cccc3c(OC)ccc1c23	?	-18%	-22%	?	18µM*	13µM*
CON(C)C(=O)c1nnc2c3ccccc3n(S(=O)(=O)c3ccc(C)cc3)c2n1	-9%[11.6 µM]	-1%[11.2 µM]	-5%[11.2 µM]	-4%[11.6 µM]	nt	-5%[11.5 µM]
CCCCC(=O)Nc1ncc([N+](=O)[O-])s1	-14%	-7%	-1%	1%	5%	-12%
COc1ccc(-c2cc3ncc(C(=O)c4cc([N+](=O)[O-])ccc4O)cn3n2)cc1	-16%	4%	-1%	8%	nt	7.1µM*
O=C(Nc1cccc(O)c1)c1ccc(Br)cc1	-17%	0%	10%	1%	6%	-8%
CC12C=C(/C=C/CCc3ccco3)C(C)(C1)C(CCc1ccco1)CC2=O (stereo unspecified)	-8%[11.6 µM]	1%[11.2 µM]	5%[11.2 µM]	-14%[11.6 µM]	nt	?
CCCn1c(O)c(C=Nc2ccccc2)sc1=S	?	-1%	7%	12%	-1%	-17%
O=C(CSc1nc(-c2ccc(F)cc2)[nH]c1-c1ccc(F)cc1)Nc1ccc2c(c1)OCO2	?	-2%	10%	?	nt	?
CSc1nsc(/C=C/Nc2ccc(F)cc2F)c1C#N	?	-1%	5%	-11%	18%	14µM*
CCn1c2ccccc2c2cc(C3C(C#N)=C(N)Oc4n[nH]c(COC)c43)ccc21 (stereo unspecified)	?	-4%	-10%	-17%	22%	16µM*
c1ccc2c(c1)SCc1c-2[nH]c2ccccc12	nt	-3%	5%	nt	nt	nt
O=C(O)c1cc(N=Nc2c(O)ccc3ccccc23)cc(C(=O)O)c1	-11%	?	12%	-4%	153%	16µM*
S=c1[nH]nc(-c2n[nH]c3c2CCC3)n1/N=C/C=C/c1ccco1	-24%	-6%	-7%	?	-1%	22µM*
FC(F)(F)c1cccc(NC(=S)Nc2ccc(Cl)c(Cl)c2)c1	18µM*[quencher]	-5%	9%	22µM*	8%	?

Bioassay records: PubChem, National Center for Advancing Translational Sciences (NCATS)
